From PubChem
In the library only some 2.9% were active in any assay of this set; here they are far more common.
pPAFAH inh: inhibitors of human plasma PAF acetylhydrolase (pPAFAH); inhibition, % at 3.39 µM; Q13093; recombinant pPAFAH, FP-rhodamine probe fluorescence polarization; AID 463082; hit rate 1.5% among 330,000;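 active means inhibition above the mean inhibition across the screen plus 3 SD, cut at about 25% in these data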;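 further: inhibitors block binding of the rhodamine activity-based probe so polarization drops; 0% = enzyme with DMSO and 100% = wells lacking pPAFAH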
PAFAH2 inh: PAFAH2 (human) inhibition; inhibition, % at 3.39 µM; recombinant PAFAH2, FP-rhodamine activity probe, fluorescence polarization; hit rate 0.99% among 340,000; Q99487;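 active means inhibition above the mean over all tested compounds plus 3 SD, cut at about 30% in these data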;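 further: inhibitors block probe labeling of enzyme so polarization drops; 0% = enzyme with DMSO and 100% = wells lacking PAFAH2 protein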
PAFAH1B3 inh: blocks human PAF acetylhydrolase 1B catalytic subunit 3; Q15102; recombinant PAFAH1B3, FP-rhodamine probe, fluorescence polarization; inhibition, % at 3.39 µM; hit rate 0.28% among 340,000;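 active means inhibition above the screen-wide average of all tested compounds plus 3 SD, cut at about 25% in these data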;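 further: 0% = enzyme with DMSO only and 100% = wells lacking PAFAH1B3 protein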
Target sequence (Q15102 whole entry, looked up): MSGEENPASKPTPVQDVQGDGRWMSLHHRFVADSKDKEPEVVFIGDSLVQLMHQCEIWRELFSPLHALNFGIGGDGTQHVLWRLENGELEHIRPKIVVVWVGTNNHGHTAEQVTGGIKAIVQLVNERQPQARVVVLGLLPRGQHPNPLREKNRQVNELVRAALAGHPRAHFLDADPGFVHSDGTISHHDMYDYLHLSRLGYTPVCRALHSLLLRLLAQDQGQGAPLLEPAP
ZTA DNA inh: counter-screen for EBNA-1 inhibitors: inhibitors of Epstein-Barr virus ZTA. ZTA-DNA binding, fluorescence polarization. inhibition, % at 11 µM. hit rate 0.15% among 320,000. AID 2234; in the data active means inhibition above about 33%
EBNA-1 inhibitor: blocks EBNA-1 binding to DNA; EBNA-1 DNA binding, fluorescence polarization; hit rate 0.34% among 300,000; inhibition, % at 14.8 µM; in the data active means inhibition above about 28%
PAFAH1B2 inh: PAFAH1B2 (human) inhibition | P68402 | recombinant PAFAH1B2, FP-rhodamine activity probe, fluorescence polarization | inhibition, % at 3.39 µM | hit rate 1.2% among 340,000 | AID 492953;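 active means inhibition above the mean of all tested compounds plus 3 SD, cut at about 24% in these data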;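 further: 0% = enzyme with DMSO and 100% = wells lacking PAFAH1B2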
Target sequence (P68402 whole entry, looked up): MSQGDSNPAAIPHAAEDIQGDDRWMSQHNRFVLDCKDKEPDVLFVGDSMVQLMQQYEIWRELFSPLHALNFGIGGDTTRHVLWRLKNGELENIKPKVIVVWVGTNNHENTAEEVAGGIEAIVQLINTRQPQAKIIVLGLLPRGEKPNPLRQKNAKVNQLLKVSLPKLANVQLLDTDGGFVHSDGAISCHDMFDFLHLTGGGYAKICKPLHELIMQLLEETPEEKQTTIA
PAFAH2 confirm: PAFAH2 (human) inhibition, confirmed; shares compounds with PAFAH2 inh; recombinant PAFAH2, FP-rhodamine activity probe, fluorescence polarization; inhibition, % at 3.39 µM; hit rate 65% among 2,300;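 active means mean inhibition over three repeats above a set limit taken from the earlier primary screen, cut at about 30% in these data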;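 further: inhibitor blocks binding of rhodamine activity probe so polarization falls; 0% = enzyme with DMSO and 100% = wells lacking PAFAH2 protein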
Starred values were filed as active, the others as inactive; / = not tested or not shown.

SMILES	pPAFAH inh	PAFAH2 inh	PAFAH1B3 inh	ZTA DNA inh	EBNA-1 inhibitor	PAFAH1B2 inh	PAFAH2 confirm
Cc1cc(C(=O)N/N=C2\CC(=O)CC(C)(C)C2)n[nH]1	5	1	-2	3	-7	-2	/
O=C(COC(=O)c1cc(Br)ccc1Cl)NC1CCCC1	16	34*	-1	-1	-9	0	30*
Cc1cc(Cl)ccc1NC(=O)CCC(=O)N/N=C/c1cc([N+](=O)[O-])ccc1O	2	6	3	3	3	3	/
O=C(NC(=S)NNC(=O)c1ccccc1O)c1ccco1	9	53*	8	9	-8	8	42*
COc1ccc(-c2nc3ccccc3c(=O)o2)cc1OC	-5	41*	5	7	7	-1	34*
CC(=O)Oc1cccc(-c2nc3ccccc3c(=O)o2)c1	3	40*	16	2	-6	-2	27
O=C(COC(=O)c1ccc([N+](=O)[O-])s1)Nc1ccc(Cl)cn1	20	22	24	7	-7	11	/
Cc1ccccc1S(=O)(=O)/N=C(/Nc1nc2ccccc2s1)c1ccccc1	2	36*	4	/	/	-1	30*
COc1cccc(/C=C/C(=O)OCC(=O)NCC2CCCO2)c1OC (centres undefined)	5	51*	3	-7	0	1	35*
CCOc1ccccc1NC(=O)NC(C)c1ccncc1 (centres undefined)	-2	11	9	10	-3	3	/
O=C(COC(=O)c1ccccc1)NC1CCCC1	7	73*	6	-10	-13	8	58*
O=C(CSc1nnc(-c2ccccc2)n1-c1ccccc1)c1cccs1	-4	43*	13	-5	-5	16	29
COc1ccc2nc3cccc(OC)c3nc2c1	22	6	16	-18	-8	10	/
O=C(COC(=O)/C=C/c1ccc(OC(F)F)cc1)Nc1ccc(S(=O)(=O)N2CCCC2)cc1	-12	-24	-7	-1	0	-2	/
CCN(CC)C(=O)CSc1nnc(CSc2ncccn2)n1C	0	-5	7	-2	5	2	/
CC(C)(C)S(=O)(=O)c1cnc2c(S(=O)(=O)c3ccccc3)cnn2c1N	5	30*	1	6	-1	-2	0
O=C(COC(=O)/C=C/c1cccc(Br)c1)NC1CCCC1	13	66*	13	/	/	-2	59*
COc1ccc(CCN(C)C(=O)C(CCSC)NC(=O)c2ccco2)cc1OC (centres undefined)	-4	4	5	8	/	3	/
CNS(=O)(=O)c1cccc(C(=O)OCC(=O)NC2CCCC2)c1	6	46*	8	11	-10	-3	28
O=C1N[C@H](Cc2ccccc2)COC(=O)[C@H](Cc2ccc(F)cc2)CC/C=C/C[C@H]1CC(=O)N(CCO)Cc1ccccc1	6	4	4	/	/	3	/
O=C(/C=C/c1ccccc1)Nn1c(-c2cccs2)nc2ccccc2c1=O	-11	-11	10	-26	4	-1	/
Cc1ccc(C)n1-c1sccc1C(=O)O	/	46*	9	/	/	2	25
COc1ccc(C(=O)Nc2ccc(C(=O)c3ccccc3)cc2)cc1	-1	/	/	10	11	/	/
COc1ccc(OC)c(/C=C/C(=O)OCC(=O)NCc2cccs2)c1	-2	46*	9	-4	/	3	50*
COc1cc(/C=C/C(=O)OCC(=O)Nc2ccc(C)c(S(=O)(=O)N3CCCCC3)c2)ccc1O	11	67*	5	6	5	2	73*
SMILES	pPAFAH inh	PAFAH2 inh	PAFAH1B3 inh	ZTA DNA inh	EBNA-1 inhibitor	PAFAH1B2 inh	PAFAH2 confirm
Cc1cc(C(=O)OCC(=O)NC2CCCC2)c2ccccc2n1	/	4	3	/	/	2	/
N/C(Cc1ccc(Cl)cc1)=N\OC(=O)c1ccc2ccccc2c1	20	36*	-4	-13	13	1	30*
CCCc1ccc(-c2cc(C(=O)Nc3ccc([N+](=O)[O-])cn3)c3ccccc3n2)cc1	4	-25	-2	-19	-5	-2	/
C/C(=N\OC(=O)c1ccc(C)cc1)c1sc(C)nc1C	24	55*	0	-17	-8	2	43*
O=C1Nc2ccc(Cl)cc2C12Nc1ccccc1-c1nnc(SCc3ccccc3F)nc1O2 (centres undefined)	4	-1	2	11	9	14	/
O=C(COC(=O)c1ccco1)NC1CCCc2ccccc21 (centres undefined)	-2	39*	10	/	/	1	15
COc1ccccc1OCCn1cc(/C=C(\C#N)C(=O)NCc2ccco2)c2ccccc21	3	-1	-6	-19	23	-3	/
Cc1sc2ncnc(NCC3COc4ccccc4O3)c2c1C (centres undefined)	6	0	-4	8	3	2	/
N/C(CC1CC1(Cl)Cl)=N\OC(=O)c1ccccc1 (centres undefined)	3	83*	-4	-2	-2	7	78*
O=C(COC(=O)/C=C/c1ccc(F)cc1)NC1CCCCCC1	12	89*	3	/	/	0	81*
CCOC(=O)c1c(NC(=O)COC(=O)Cc2n[nH]c(=O)c3ccccc23)sc(C(=O)NC)c1C	-2	-6	1	/	/	-13	/
COc1ccc(NC(=O)NNC(=O)c2ccccc2-n2cccc2)cc1OC	0	3	13	18	3	9	/
COc1ccc(-c2cc(C(F)(F)F)n3ncc(C(=O)N4CCCCC4c4cccnc4)c3n2)cc1 (centres undefined)	-4	3	0	8	3	-2	/
COc1ccc(CCNC(=O)COC(=O)c2ccc(OC)cc2OC)cc1	/	6	0	/	/	-2	/
COc1ccc(/C=C/C(=O)OCC(=O)NCCC2=CCCCC2)cc1OC	6	65*	-2	16	-2	-2	50*
CCCCOc1ccc(/C=C/C2=CC(C)(C)NC(=S)N2)cc1OCC	20	-4	6	5	2	3	/
COc1cccc(NC(=O)CCCn2c(=S)[nH]c3ccccc3c2=O)c1	1	1	7	-6	0	0	/
O=C(O)c1ccc(CNC(=O)c2ccccc2NC(=O)c2ccc([N+](=O)[O-])cc2)cc1	2	38*	4	-2	-6	4	30*
COc1cccc(NC(=O)CCC2CCN(C(=O)c3cncs3)CC2)c1	-6	-2	-1	2	-1	10	/
COc1ccc(CN(C)Cc2cc(=O)n3ccsc3n2)c(OC)c1OC	0	9	5	-16	-10	1	/
O=C(NCCCN1CCCC1=O)Nc1ccccc1F	3	2	-2	-3	5	-1	/
Cc1cccn2c(=O)c3cc(S(=O)(=O)c4ccccc4)c(=N)n(Cc4cccnc4)c3nc12	3	38*	10	-26	-10	5	33*
O=C(NC(=S)NNC(=O)c1ccccc1O)c1cccc([N+](=O)[O-])c1	17	42*	19	21	6	10	27
